From PubChem BioAssay come the findings set out here.

Values joined by “and” are separate entries in the source; they are usually repeats but may differ in a detail not shown here. Identical values can stand only once. Active and inactive are the calls of the source. Rule as the data show it, unless noted: active = parasite load remaining mostly below about 12% (no sharp cut-off); inactive = mostly above about 10%. Starred links: 1 amine or outer side, 2 acyl side, 3 side chain; linkers in the order of their positions; H or OH if unused. Positions of bridges follow the written chain, without caps; N, C: chain ends. Non-standard residues stand in square brackets, D forms with d. Residues, ends and D or L forms follow the SMILES beside them. Chains are numbered I, II in the order given. Actinocin(9to1) = Cc1c2oc3c(C)ccc(C(=O)[*:1])c3nc-2c(C(=O)[*:2])c(N)c1=O; NMeV = CN[C@H](C(=O)O)C(C)C; Sar = CNCC(=O)O

Test [1] in a line: liver-stage malaria parasite growth inhibition, primary screen, cell-based, HepG2, luciferase luminescence, HepG2 viability (AID 624349).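 Also: 100% = mean of DMSO negative control wells on the same plate.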 Conditions: P. berghei liver stage in HepG2, luciferase luminescence, concentration not given here; parasite load remaining: stronger effect = lower value; viability: measured here: HepG2 viability without parasites.
Test [2] can be described thus: stimulators of nuclear beta-catenin in C2C12, primary screen, imaging, WNT3A-conditioned medium, mouse C2C12, NPC library (AID 1117326; in the data active = nuclear beta-catenin stimulation mostly above about 4.2%, no sharp cut-off; inactive = mostly below about 10%). Conditions: stronger effect = higher value.
Test [3] in a line: stimulators of insulin release from INS-1E, primary screen, cell-based, 5 mM glucose, NPC library (AID 1117329;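 active = compound raises insulin release from rat beta cells at 5 mM glucose, no numeric limit stated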). Conditions: rat INS-1E insulin secretion, at 10 µM, stronger effect = higher value.
Test [4] in a line: growth inhibition of GSK3B-pretreated HCT116 cells – cell-based, CellTiter-Glo, 0.2 to 20 µM (AID 1117336;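 active = compounds lowering colon cancer cell viability after pretreatment blocking the GSK3B kinase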). Conditions: HCT116 viability after GSK3B inhibitor, at 20 µM, stronger effect = higher value.
Test [5] can be described thus: inhibition of endothelial tube formation, primary screen, imaging, VEGF stimulated, CD31 staining, tube area, NPC library (AID 1117340;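 active = compound that reduces growth-factor-driven endothelial tube area in a mixed cell culture, no cutoff stated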). Conditions: VEGF-stimulated ADSC/ECFC co-culture, at 10 µM, stronger effect = higher value.
Test [6] can be described thus: glucagon-like peptide 1 release enhancers, primary assay, NCI-H716 cell line, NPC library (AID 1117341;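 active = compound raises GLP1 secretion from the human gut endocrine cells, with no numeric limit stated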). Conditions: NCI-H716 cells, at 10 µM, stronger effect = higher value.
Test [7] can be described thus: HCT116 colon cancer cell growth inhibition, primary screen, CellTiter-Glo luminescence, NPC library (AID 1117342;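 active = compounds that lower survival of HCT116 colon cancer cells in the luminescence readout, no numeric limit stated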). Conditions: at 20 µM (top of the series). Background: Cellular ATP, detected with luciferase, serves as a proxy for viable cell number.
Test [8] can be described thus: CellTiter-Glo luminescent readout of SW480 viability loss, NPC library primary (AID 1117343;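 active = compounds that lower viability of the colon cancer cells in the luminescence readout, with no numeric limit stated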). The following applies: CellTiter-Glo luminescence; at 20 µM (top of the series).
A short description of test [9]: decreased DLD-1 cellular survival, CellTiter-Glo luminescent readout, NPC compound collection, primary HTS (AID 1117346;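 active = compounds that lower survival of DLD-1 colon cancer cells in the luminescence readout, no cutoff given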). Conditions: DLD-1 viability, CellTiter-Glo luminescence; at 20 µM (top of the series).
The target in test [10] is 6-phosphogluconate dehydrogenase, decarboxylating (Homo sapiens) (UniProt P52209). Kind of test: 6PGD enzyme inhibitors, primary screen, biochemical, human, recombinant enzyme, NADPH absorbance (AID 1159550;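 active = at least 20% inhibition of 6-phosphogluconate dehydrogenase activity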). The following applies: recombinant 6PGD, NADPH absorbance 341 nm; at 10 µM; stronger effect = higher value.
A short description of test [11]: Cy5 fluorescence interference with SSB-bound oligo, artefact control for HCV NS3 helicase inhibitor project, biochemical, NIH Clinical Collection, E. coli SSB (AID 743268; call rule not given here).
The test system of test [12] is Hepatitis C virus NS3 helicase. Briefly: HCV NS3 helicase inhibitors, primary screen, biochemical, fluorescence polarization, NIH Clinical Collection (AID 743270; call rule not given here). The following applies: NS3 helicase binding to Cy5-dT15 DNA, stronger effect = higher value, concentration not given here. A general note: Fluorescence polarisation rises when a labelled molecule tumbles more slowly, as on binding a larger partner.

In test [13] the target is Single-stranded DNA-binding protein (Escherichia coli (strain K12)) (UniProt P0AGE0). Briefly: E. coli SSB displacement from DNA, counter-screen for HCV NS3 helicase inhibitor project, biochemical, fluorescence polarization, NIH Clinical Collection (AID 743271; in the data active = inhibition above about 28%). The following applies: stronger effect = higher value, concentration not given here. A general note: A counterscreen serves to expose hits that act by an unwanted route or on another target.

Test [14] is described as follows: fluorescence interference in NS3h assay format, artefact control for HCV NS3 helicase inhibitor project, biochemical, NIH Clinical Collection (AID 743272; call rule not given here;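 also: HCV NS3 helicase with a Cy5 labelled single stranded DNA probe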). The following applies: fluorescence interference counterscreen, stronger effect = lower value.
The subject of test [15] is Hepatitis C virus NS3 helicase. Kind of test: HCV NS3 helicase inhibitors, primary screen, biochemical, fluorescence polarization, LOPAC1280 library (AID 687035; in the data active = inhibition above about 37%). Conditions: Purified HCV NS3 helicase, Cy5-dT15 ssDNA binding fluorescence polarization; stronger effect = higher value; concentration not given here.
The nature of test [16]: Cy5 fluorescence quenching or enhancement artefacts, artefact control for HCV NS3 helicase inhibitor project, biochemical, LOPAC1280 (AID 687037; call rule not given here). Conditions: Cy5-DNA-NS3h complex fluorescence interference counterscreen.
In test [17] the test system is Neuropilin-2 / VEGF-C interaction (human). Kind of test: inhibitors of NRP2–VEGF-C binding, biochemical, microplate binding format, z-score (AID 743281; call rule not given here). Conditions: microplate NRP2/VEGF-C binding assay; stronger effect = lower value.

Sequence of 6-phosphogluconate dehydrogenase, decarboxylating (Homo sapiens) (P52209 whole entry, looked up): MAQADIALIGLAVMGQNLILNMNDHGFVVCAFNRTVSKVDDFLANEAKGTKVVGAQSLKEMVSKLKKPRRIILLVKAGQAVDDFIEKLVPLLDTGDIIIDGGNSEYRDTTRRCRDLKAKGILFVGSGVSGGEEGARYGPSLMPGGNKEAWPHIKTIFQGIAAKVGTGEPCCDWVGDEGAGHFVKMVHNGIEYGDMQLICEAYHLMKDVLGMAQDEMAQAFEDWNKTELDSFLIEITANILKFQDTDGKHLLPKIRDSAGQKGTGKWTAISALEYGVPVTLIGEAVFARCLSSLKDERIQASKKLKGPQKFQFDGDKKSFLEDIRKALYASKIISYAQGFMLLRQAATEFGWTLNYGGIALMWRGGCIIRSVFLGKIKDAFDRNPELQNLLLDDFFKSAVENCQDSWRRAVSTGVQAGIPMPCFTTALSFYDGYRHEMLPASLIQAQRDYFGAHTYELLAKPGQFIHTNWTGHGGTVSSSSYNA

With `CO[C@@]1(NC(=O)C(C(=O)O)c2ccc(O)cc2)C(=O)N2C(C(=O)O)=C(CSc3nnnn3C)CO[C@@H]21` (stereo partly drawn), the parasite load remaining in [1] is 95.7% (inactive) and 71.7% (inactive). Also, in [1], the viability was 77.5% and 90.5%. Also, the nuclear beta-catenin stimulation in test [2] (at 10 µM) is 1.6% (inactive); in test [2] (stimulation, at 2 µM) it was -0.2%. Further, in [3], the insulin secretion stimulation was -0.4% (inactive). In test [4], the viability decrease is 23.9% (inactive). Besides, the tube area decrease in test [5] was 10.2% (inactive). In addition, the GLP1 secretion stimulation in test [6] was 1.3% (inactive). The inhibition of viability in test [7] was 2.9% (inactive). Moreover, the figures for the viability decrease (inhibition) in test [8] and in test [9] were 25.1% (inactive) and -26% (inactive), respectively. The inhibition in test [10] is 3.95% (inactive).

As to `C[n+]1ccccc1/C=N/O`, in test [1], the parasite load remaining was 55.9% (inactive) and 86% (inactive) and 126% (inactive). For the same compound, the viability in test [1] is 133% and 101% and 76.5%. The fluorescence ratio in [11] is 1 (inactive); in test [14] it was 0.96 (inactive). Also, the inhibition in [12] is -3.18% (inactive); in test [13] it was -0.48% (inactive); in [10] it was -6.73% (inactive). Besides, the nuclear beta-catenin stimulation is -0.7% (inactive) in test [2] (at 10 µM) and -0.6% in test [2] (stimulation, at 2 µM). For the same compound, the insulin secretion stimulation in [3] was 2.2% (inactive). Further, in test [4], the viability decrease is 15.7% (inactive). Moreover, in [5], the tube area decrease is -4.4% (inactive). For the same compound, the GLP1 secretion stimulation in test [6] is -3.1% (inactive). Further, the inhibition of viability in test [7] was 1.77% (inactive). In addition, the viability decrease (inhibition) in [8] is -3.4% (inactive); in test [9], 0.4% (inactive).

`CN(C)CCCN1c2ccccc2Sc2ccccc21`: the parasite load remaining in test [1] was 72.2% (inactive) and 44.2% (inactive) and 20.3% (inactive). In addition, the viability in [1] is 85.1% and 62.8% and 90.9%. The inhibition was -9% (inactive) in test [15] and 6.03% (inactive) in [10]. Moreover, the fluorescence ratio (interference) in test [16] is 0.9 (inactive). Moreover, the nuclear beta-catenin stimulation is 2.1% (inactive) in test [2] (at 10 µM) and 1.6% in test [2] (stimulation, at 2 µM). The insulin secretion stimulation in test [3] is 14.5% (inactive). In test [4], the viability decrease was -76.1% (inactive). In [5], the tube area decrease was 12.3% (inactive). In test [6], the GLP1 secretion stimulation is 9.2% (inactive). Also, the inhibition of viability in [7] is 39.3% (inactive). Moreover, the viability decrease (inhibition) in [8] is 95.8% (active); in test [9], 14.3% (inactive).

On to `Cc1c2oc3c(C)ccc(C(=O)N[C@@H]4C(=O)N[C@H](C(C)C)C(=O)N5CCC[C@H]5C(=O)N(C)CC(=O)N(C)[C@@H](C(C)C)C(=O)O[C@@H]4C)c3nc-2c(C(=O)N[C@@H]2C(=O)N[C@H](C(C)C)C(=O)N3CCC[C@H]3C(=O)N(C)CC(=O)N(C)[C@@H](C(C)C)C(=O)O[C@@H]2C)c(N)c1=O` (I: T[dV]P[Sar][NMeV] / II: T[dV]P[Sar][NMeV]; ester I:1-I:C, II:1-II:C; linker I:N-II:N via Actinocin(9to1)), for which, in test [1], the parasite load remaining is -0.02% (inactive). For the same compound, the viability in [1] was found to be 31.5%. Further, the fluorescence ratio in [11] is 0.91 (inactive); in [14] it was 0.93 (inactive). In addition, the inhibition is 1.53% (inactive) in [12], 2.76% (inactive) in test [13] and -6.87% (inactive) in test [10]. Further, the z-score in test [17] was -4.03 (active). Besides, the nuclear beta-catenin stimulation in test [2] (at 10 µM) was 92.5% (active); in [2] (stimulation, at 2 µM) it was 109%. Further, the insulin secretion stimulation in [3] is 1% (inactive). The viability decrease in [4] is -75.8% (active). In addition, in [5], the tube area decrease was 110% (active). In addition, the GLP1 secretion stimulation in test [6] is 1.9% (inactive). Further, the inhibition of viability in test [7] was 37.8% (active). Also, the viability decrease (inhibition) in test [8] is 70.6% (active); in test [9] it was 69.3% (active).

Regarding `Cn1c(=O)c2c(ncn2C)n(C)c1=O`, the parasite load remaining in test [1] was 89.2% (inactive) and 70.9% (inactive). Moreover, the viability in [1] was 73.1% and 94.9%. Further, the inhibition is -2% (inactive) in test [15] and 8.55% (inactive) in test [10]. Besides, the fluorescence ratio (interference) in [16] was 1 (inactive). Also, the nuclear beta-catenin stimulation in test [2] (at 10 µM) is 0.2% (inactive); in test [2] (stimulation, at 2 µM), 3.1%. Moreover, in test [3], the insulin secretion stimulation is 4.3% (inactive). For the same compound, the viability decrease in test [4] was -1.7% (inactive). Further, the tube area decrease in test [5] is 16.4% (inactive). Also, the GLP1 secretion stimulation in [6] was -0.2% (inactive). The inhibition of viability in [7] is -8.8% (inactive). Besides, the results for the viability decrease (inhibition) in [8] and in [9] were -11.7% (inactive) and 7.2% (inactive), respectively.

As usually defined, the viability is a read-out of living cells in per cent, often relative to untreated cells. The inhibition is the change of the read-out against control, counted positive when it falls.
